Screening data deposited in PubChem by National Center for Advancing Translational Sciences (NCATS).
HepG2 tox-1: kills HepG2 cells in TGF-b inhibitor counter-screen. HepG2 CAGA-GFP viability, ATP luminescence, 18 h. Potency, µM (doses to about 46.1 µM), inactives show at the top dose activity change, negative = cytotoxicity, hits mostly cytotoxic. 410,000 tested, 0.76% active
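HepG2 CAGA-GFP cells (1000/well, DMEM with 1% FBS) received compound, then TGF-beta at 500 pg/mL final, and were incubated 18 hours at 37 degrees C. Viability was read by CellTiter-Glo luminescence. Media-only wells were set as complete cell-killing and DMSO as no toxicity.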
Nrf2 block: blocks Nrf2 signaling; AID 504444; Potency, µM (highest dose often 46 µM), without a hit: at the highest dose activity change, negative = inhibition, usual class: inhibitors; A549 ARE-Fluc reporter, luciferase luminescence, 18-24 h; 360,000 tested, 2.1% active; also: % is scaled to controls: 0 for no effect and ±100 for the full control effect; nearly all actives have a fitted effect of over 60% in size
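Quantitative HTS in A549 cells stably bearing an antioxidant response element-firefly luciferase construct. Inhibition of Nrf2-driven transcription was scored by luminescence after 18-24 h of compound exposure at 37 °C.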
A549 viability: kills or reduces viability of A549 cells in Nrf2 counter-screen; A549 ARE-Fluc cells, CellTiter-Fluor viability, 18-24 h; Potency, µM (top dose mostly 46 µM), without a hit: at the top dose activity change, negative = cytotoxicity, usual class: inhibitors; 390,000 tested, 0.16% active; AID 504648; also: % is scaled to controls: 0 for no effect and ±100 for the full control effect
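A549 ARE_Fluc cells in 5% FBS OPTI-MEM were exposed to compounds in concentration-response for 18-24 h at 37 deg C. Viability was read by CellTiter-Fluor fluorescence (Ex 405/Em 525) after 30 min, before the luciferase read.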
S2 tox: cell viability loss in ATXN counter-screen | S2 cells (HEK-293 line with an ATXN2-luciferase reporter) viability, CellTiter-Fluor protease fluorescence, 24 h | Potency, µM (doses to about 56.7 µM), most hits filed as cytotoxic | 400,000 tested, 0.49% active; also: nearly all actives have a fitted effect of over 40% in size
TGFb inhibitor: inhibitors of TGF-b signaling. HepG2 CAGA-GFP TGF-b/SMAD3 reporter, GFP fluorescence, 18 h; TGF-beta stimulated, 500 pg/mL final. AID 588855. Potency, µM (series often up to 46.1 µM), inactives show top-dose activity, negative = inhibition, hits mostly inhibitors. 410,000 tested, 1.2% active; also: % is scaled to controls: 0 for no effect and ±100 for the full control effect; nearly all actives have a fitted effect of over 65% in size
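Inhibition was scored as loss of TGF-beta-induced (500 pg/mL final, 18 hours, 37 degrees C) GFP in HEPG2 cells carrying a CAGA-GFP reporter, in DMEM with 1% FBS. Well GFP was summed per cell; Activity was normalised to unstimulated and stimulated DMSO wells, then concentration-response fitting.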
ATXN2 expr inh: inhibitors of ATXN2 expression; HEK-293 ATXN2-luciferase reporter, luminescence, 24 h; Potency, µM (highest dose often 57 µM), for the others: at the top dose activity change, negative = inhibition, usual class: inhibitors; 360,000 tested, 0.72% active; also: % is scaled to controls: 0 for no effect and ±100 for the full control effect; nearly all actives have a fitted effect of over 55% in size
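ATXN2-luciferase reporter cells (luciferase flanked by upstream and downstream ATXN2 gene portions) were treated 24 h at 37 °C with compounds at up to 57 uM. SteadyGlo luminescence gave expression; GF-AFC fluorescence gave viability.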
TGFb CAGA inh: confirmation of TGF-b signaling inhibitors in HepG2 reporter cells; shares compounds with TGFb inhibitor; HepG2 CAGA-GFP TGF-b reporter, GFP fluorescence, 18 h; cells stimulated with TGF-beta, 500 pg/mL; Potency, µM (top dose mostly 46.1 µM), without a hit: at the top dose activity, negative = inhibition, hits mostly inhibitors; 1,600 tested, 63% active; also: % is scaled to controls: 0 for no effect and ±100 for the full control effect; nearly all actives have a fitted effect of over 65% in size
HepG2 tox-2: counter-screen for TGF-b inhibitors: cytotoxicity in HepG2 cells; shares compounds with TGFb inhibitor; HepG2 CAGA-GFP viability, ATP luminescence, 18 h; cells stimulated with TGF-beta, 500 pg/mL; Potency, µM (doses to about 46.1 µM), for the others: at the highest dose activity, negative = cytotoxicity, hits mostly inhibitors; 1,600 tested, 27% active; AID 720535; also: % is scaled to controls: 0 for no effect and ±100 for the full control effect; nearly all actives have a fitted effect of over 70% in size
TGFb CCL64 inh: TGF-b inhibition, CCL64 orthogonal assay | shares compounds with TGFb inhibitor | CCL64 CAGA-GFP reporter, TGF-b stimulated, GFP fluorescence, 18 h | Potency, µM (top dose mostly 46.1 µM), for inactives: top-dose activity, negative = inhibition, actives largely listed as inhibitors | 1,600 tested, 41% active; also: nearly all actives have a fitted effect of over 65% in size
COP TGFb inh: TGF-b inhibition validated with COP promoter; HepG2 COP-GFP TGF-b reporter, GFP fluorescence, 18 h; cells stimulated by added recombinant TGF-beta; 1,600 tested, 3% active; shares compounds with TGFb inhibitor; Potency, µM (titrated, usually from 46.1 µM), without a hit: at the highest dose activity, negative = inhibition, actives largely listed as inhibitors; also: nearly all actives have a fitted effect of over 70% in size
Numbers without * were called inactive; i = inactive; ? = inconclusive; · = not tested or not shown. Shown are actives, neighbours in structure and some others; about 3.8% of the full set was active somewhere. Calls follow the shape of the dose curve; as a rule, active = well fitted curve in the direction sought with a large enough effect; inconclusive = small, poorly fitted or top-dose-only effect, or another doubt; inactive = no such curve, though single readings can be large; an effect the other way counts as inactive or inconclusive. Potency is read from the fitted curve at half-maximal effect.

SMILES | HepG2 tox-1 | Nrf2 block | A549 viability | S2 tox | TGFb inhibitor | ATXN2 expr inh | TGFb CAGA inh | HepG2 tox-2 | TGFb CCL64 inh | COP TGFb inh
CC[C@@H]1C(c2ccccc2)=NN(c2ccccc2)[C@H]1C(=O)N1CCOC1=O | -20% | 1% | 0% | · | ? | -12% | -13% | 0% | -2% | -10%
CCOC(=O)c1nnn(C(CC)C(=O)Nc2ccc(F)cc2)c1C(=O)OCC (stereo not given) | 1% | 6% | 1% | i | ? | 5% | · | · | · | ·
C=C1C=C(C(F)F)n2ncc(C(=O)Nc3ccc(N(CC)CC)cc3)c2N1 | 8% | · | · | · | 21% | · | · | · | · | ·
CCCNC(=O)c1ccc2c(=O)c(O)c(-c3ccc(C)cc3)[nH]c2c1 | -15% | -4% | -3% | · | ? | ? | · | · | · | ·
COc1ccccc1N1CCN(C(=O)c2ccc(C(C)(C)C)cc2)CC1 | -76% | 16% | 5% | i | -22% | -1% | · | · | · | ·
COc1ccc(-c2cc(N)n(S(=O)(=O)c3c(F)c(F)c(F)c(F)c3F)n2)cc1OC | 8.9µM* | · | -2% | 10µM* | 4µM* | 7.9µM* | 2.6µM* | 8.2µM* | 2.9µM* | ?
CCOc1c(Cl)cc(/C=C/C(=O)N(CC)CC(=O)NCc2cccs2)cc1OC | 1% | -16% | ? | i | -8% | -1% | · | · | · | ·
C=C(C(=O)c1ccccc1)C(C)CC(=O)c1ccccc1 (stereo not given) | -3% | -14% | ? | · | 13µM* | ? | 4.6µM* | 15µM* | 15µM* | -43%
O=C(CSCc1ccc(Cl)cc1)Nc1cc([N+](=O)[O-])ccc1O | -8% | 15% | 8% | ? | ? | ? | · | · | · | ·
CCCOc1ccc(CSc2nc3ccccc3[nH]2)cc1 | -46% | ? | -11% | ? | 10µM* | 4% | -15% | ? | ? | 4%
O=C(Nc1cccc(Cl)c1)Nc1cccc(Cl)c1 | -20% | ? | ? | i | -16% | 5% | · | · | · | ·
COc1ccc(NC(=O)N(C)C[C@H]2Oc3c(NC(=O)c4nc5ccccc5s4)cccc3C(=O)N([C@@H](C)CO)C[C@H]2C)cc1 | -6% | ? | -11% | · | 11µM* | ? | ? | -22% | 18µM* | 38%
C[C@H]1CN(CCc2ccccc2)C(=O)[C@@H]1CC(=O)NCc1ccccc1 | -2% | ? | -4% | i | 8% | 21% | · | · | · | ·
Cc1cccc(NC(=O)COC(=O)CN2C(=O)c3ccccc3C2=O)c1 | -1% | · | · | ? | -2% | · | · | · | · | ·
Cc1cc(C)cc(CC(=O)N2CCC2(C)C(=O)NS(=O)(=O)c2ccc(Br)cc2)c1 (stereo not given) | 2% | · | · | i | 1% | 5% | · | · | · | ·
CCCCOC(=O)Nc1ccc(S(=O)(=O)Nc2ccc([N+](=O)[O-])cc2)cc1 | -9% | -24% | -17% | i | 7.9µM* | 13% | ? | -6% | -14% | -9%
Cc1ccc(C(NC(=O)C2CCCCC2)c2c(O)ccc3ccccc23)cc1 (stereo not given) | 1% | ? | -9% | ? | 4.5µM* | -8% | 7.3µM* | ? | 23µM* | 35%
O=C(NCc1ccccc1)[C@H](Cc1ccccc1)NC(=O)[C@@H]1O[C@@H]1C(=O)NCCc1ccc(O)cc1 | · | · | · | · | · | 2% | · | · | · | ·
OCCCn1c(C(CO)Nc2nc(-c3ccc(Cl)cc3)cs2)nc2ccccc21 (stereo not given) | -29% | -19% | 0% | i | 18µM* | -30% | 15µM* | -29% | ? | 10%
O=C1C(Nc2ccc(O)cc2)=C/C(=N/S(=O)(=O)c2cccs2)c2ccccc21 | 1.1µM* | ? | ? | 8.9µM* | 1µM* | 4µM* | 0.65µM* | 1µM* | 3.7µM* | 1µM*
COC(=O)c1ccc(NC(=S)NCCCn2ccnc2)cc1 | 3% | 4% | 0% | i | 14% | 3% | · | · | · | ·
O[C@H]1CN(CC2CCCCC2)[C@@H](c2ccc(Cl)cc2)C[C@@H]1n1cc(C2CC2)nn1 | 11µM* | · | · | · | 10µM* | ? | 23µM* | 16µM* | 23µM* | 50%
COc1ccccc1C(=O)c1cn(CC(=O)Nc2ccccc2F)c2nc(C)ccc2c1=O | 4% | -15% | -20% | ? | 0% | 9% | · | · | · | ·
c1ccc(-c2cc3nc(NCC4CC4)nc(NCC4CCCCC4)c3s2)cc1 | 18µM* | · | · | 14µM* | 10µM* | ? | 23µM* | 7.3µM* | 5.2µM* | -36%
COc1cc(CN2CCC(C(=O)NC(c3ccc(F)cc3)c3ccc4ccccc4n3)CC2)cc(OC)c1 (stereo not given) | 5.6µM* | · | · | ? | 3.5µM* | -6% | ? | 15µM* | 8.2µM* | ?
CC1=C(Nc2ccc(C(=O)O)cc2)C(=O)c2ccccc2C1=O | -59% | 23µM* | ? | ? | 7.9µM* | -13% | 15µM* | ? | -20% | 22%
O=C(C[n+]1cccc(Br)c1)c1ccc(F)cc1 | 10% | · | · | · | 0% | · | · | · | · | ·
